# According to the supplement of paper PMC7156485:
# ± gives the standard deviation of the averaged measurements.
# Key:
# Conditions in all cases: concentration: 10 µM; 24 h
# HCC1569 [1] = experiment: cell number relative to DMSO (% of DMSO); higher = more cells (less growth inhibition / toxicity)
# Summary of the method: (§1)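 In 384-well plates holding 800 HCC1569 or TDF cells per well in RPMI with 10% FBS, compounds were tested at 10 µM for 24 h at 37 °C in triplicate. Fixation used 3.7% formaldehyde. Staining used a rabbit anti-H1.0 antibody with an AlexaFluor 647 secondary, plus DAPI. Each value, H1.0 nuclear intensity or cell number, is a median of replicates shown as percent of the plate control, and HCC1569 values were smoothed for positional effects.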
# TDF [2] = experiment: as above
# Summary of the method: as §1
# TDF [3] = experiment: H1.0 immunofluorescence intensity relative to DMSO (% of DMSO); higher = stronger H1.0 induction, active = 120 or more
# Summary of the method: as §1
# HCC1569 [4] = experiment: H1.0 immunofluorescence intensity relative to DMSO (% of DMSO); higher = stronger H1.0 induction, active = 140 or more
# Summary of the method: as §1
# 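Throughout, for H1.0 immunofluorescence intensity relative to DMSO: TDF is a line of transformed human dermal fibroblasts of mesenchymal origin.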
# 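Throughout, for cell number relative to DMSO: TDF denotes transformed human dermal fibroblasts of mesenchymal origin.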
smiles,measurement,setting,value
COc1ccc(C=CC(=O)Nc2ccccc2C(=O)O)cc1OC [Tranilast],cell number,HCC1569 [1],99.2 ± 2.1
same,cell number,TDF [2],103 ± 4.7
same,H1.0 immunofluorescence intensity,TDF [3],92.9 (inactive)
same,H1.0 immunofluorescence intensity,HCC1569 [4],102 (inactive)
CC(=O)c1ccc2c(c1)[C@H](NC(=O)c1ccc(F)c(Cl)c1)[C@H](O)C(C)(C)O2,cell number,HCC1569 [1],97.4
same,cell number,TDF [2],98
same,H1.0 immunofluorescence intensity,TDF [3],104 (inactive)
same,H1.0 immunofluorescence intensity,HCC1569 [4],99.5 (inactive)
O=C1NC(C(=O)O)CS1 (stereo unspecified) [Procysteine],cell number,HCC1569 [1],101
same,cell number,TDF [2],110
same,H1.0 immunofluorescence intensity,TDF [3],97.1 (inactive)
same,H1.0 immunofluorescence intensity,HCC1569 [4],98.1 (inactive)
CCCCCCCCCCCC=CCCCCCCC(=O)O [8(Z)-Eicosenoic acid],cell number,HCC1569 [1],103
same,cell number,TDF [2],105
same,H1.0 immunofluorescence intensity,TDF [3],100 (inactive)
same,H1.0 immunofluorescence intensity,HCC1569 [4],103 (inactive)
COc1ccc2c(c1)CCC1C2CCC2(C)C(NCCCCCCN3C(=O)C=CC3=O)CCC12 (stereo unspecified),cell number,HCC1569 [1],103
same,cell number,TDF [2],111
same,H1.0 immunofluorescence intensity,TDF [3],88.6 (inactive)
same,H1.0 immunofluorescence intensity,HCC1569 [4],103 (inactive)
O=C(NC(NC(=S)Nc1ccc(F)c([N+](=O)[O-])c1)C(Cl)(Cl)Cl)C(c1ccccc1)c1ccccc1 (stereo unspecified) [ATM/ATR Kinase Inhibitor],cell number,HCC1569 [1],62.4
same,cell number,TDF [2],64.5
same,H1.0 immunofluorescence intensity,TDF [3],112 (inactive)
same,H1.0 immunofluorescence intensity,HCC1569 [4],179 (active)
CCN(CC)CCNC(=O)c1ccc(NC(C)=O)cc1.Cl [N-Acetylprocainamide hydrochloride],cell number,HCC1569 [1],104
same,cell number,TDF [2],110
same,H1.0 immunofluorescence intensity,TDF [3],105 (inactive)
same,H1.0 immunofluorescence intensity,HCC1569 [4],116 (inactive)
COc1cc2oc(-c3ccc(O)c(O)c3)cc(=O)c2c(O)c1OC,cell number,HCC1569 [1],75
same,cell number,TDF [2],82
same,H1.0 immunofluorescence intensity,TDF [3],91.1 (inactive)
same,H1.0 immunofluorescence intensity,HCC1569 [4],118 (inactive)
O=c1c(O)c(-c2ccccc2)oc2cc(O)cc(O)c12 [Galangine],cell number,HCC1569 [1],98.1
same,cell number,TDF [2],91.3
same,H1.0 immunofluorescence intensity,TDF [3],101 (inactive)
same,H1.0 immunofluorescence intensity,HCC1569 [4],100 (inactive)
